Source: PubChem
NPC1 promoter act – activators of NPC1 promoter; Huh7 NPC1 promoter luciferase reporter, 24 h; Potency, µM (top dose mostly 9.22 µM), for the others: at the top dose activation, actives largely listed as activators; 2.4% of 320,000 active; note: % of control where 0% means no effect; nearly all actives have a fitted effect of over 60% in size
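Cells: Huh7 expressing luciferase under the NPC1 promoter, 1500/well. Seeded 2 h, compound added, incubated 24 h at 37 °C. Luciferase reagent, 10 min ambient, then luminescence.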
Rab9 promoter act – activators of Rab9 promoter; Huh7 Rab9 promoter-luciferase reporter, luminescence, 24 h; Potency, µM (titrated, usually from 9.22 µM), inactives show at the highest dose activation, negative = inhibition, most hits filed as activators; 2.8% of 320,000 active; note: % of control where 0% means no effect; nearly all actives have a fitted effect of over 60% in size
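Using Huh7 cells stably transfected with Rab9 promoter–luciferase, compounds were incubated 24 h at 37 °C, 5% CO2; luciferase luminescence was read 10 min after reagent addition.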
FLuc counter – firefly luciferase modulation, counter-screen for miR-21 project. 6.9% of 360,000 active. purified FLuc, Km substrates, luminescence inhibition. P08659. Potency, µM (series often up to 57.5 µM), for inactives: at the highest dose activity change, negative = inhibition, most hits filed as inhibitors;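 note: plate controls were vehicle for no effect and reference inhibitor for full effect; nearly all actives have a fitted effect of over 55% in size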
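Biochemical qHTS of compounds, final roughly 60 µM downward over six points, against 10 nM purified firefly luciferase using Km concentrations of substrates (10 uM D-luciferin, 10 uM ATP) in Tris acetate pH 7.5 buffer; luminescence output.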
ELG1 repair inh – inhibitors of ELG1-dependent DNA repair in HEK293T cells; HEK293T ELG1-luciferase reporter, luminescence, 16 h; DNA damage induced by 5-fluorouridine; 2.3% of 330,000 active; Potency, µM (top dose mostly 46.1 µM), for the others: at the top dose activity change, negative = inhibition, actives largely listed as inhibitors; note: % is set by controls: 0 for no effect and ±100 for the full control effect; nearly all actives have a fitted effect of over 55% in size
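Reporter activity after DNA damage by 5-fluorouridine is monitored. Compound-treated cells incubate 16 hr at 37 °C, then ONE-Glo is added for 30 min before luminescence reading.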
SMN2 splice up – increases expression of the SMN2 splice variant | HEK293 SMN2-luciferase splicing reporter, luminescence, 30-36 h | 2.8% of 210,000 active | Potency, µM (highest dose often 46.1 µM), inactives show at the highest dose activity change, positive = activation, most hits filed as activators; note: % of control where 0% means no effect; nearly all actives have a fitted effect of over 55% in size
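HEK293 cells carry an SMN2 […]–luciferase reporter in which exon 7 inclusion puts luciferase in frame. Cells were plated 10-12 h before compound addition, then incubated 30-36 h at 37C. ONE-Glo luminescence was read; sodium butyrate at 4.5 mM final served as control.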
ELG1 genotox – induces genotoxicity in HEK293T cells with luciferase-tagged ELG1. HEK293T ELG1-luciferase reporter, luminescence, 16 h. Potency, µM (series often up to 46 µM), without a hit: at the top dose activity change, positive = activation, usual class: activators. 1.3% of 330,000 active; note: % of control where 0% means no effect; nearly all actives have a fitted effect of over 60% in size
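After overnight (16 hr) compound treatment at 37 °C, ELG1-luciferase HEK293T cells were lysed with ONE-Glo; luminescence quantified 30 min later at room temperature.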
ELG1 FLuc counter – luciferase inhibition in cell-free luciferin readout for ELG1 hits; shares compounds with ELG1 repair inh; cell-free firefly luciferase luminescence counter-screen, ViewLux; Potency, µM (series often up to 46.1 µM), without a hit: top-dose activity change, negative = inhibition, most hits filed as inhibitors; 3% of 350 active; note: % is set by controls: 0 for no effect and ±100 for the full control effect
ELG1-Luc inh – confirmation of human ELG1-dependent DNA repair inhibitors; 68% of 670 active; shares compounds with ELG1 repair inh; AID 624248; HEK293T ELG1-luciferase levels, luminescence; cells co-treated with 5-fluorouridine; Potency, µM (highest dose often 46.1 µM), without a hit: at the highest dose activity change, negative = inhibition, most hits filed as inhibitors; note: % is set by controls: 0 for no effect and ±100 for the full control effect; nearly all actives have a fitted effect of over 55% in size
ELG1 MMS Luc – MMS-stimulated human ELG1 repair inhibition, confirmed; HEK293T luciferase-tagged ELG1 level, MMS stimulated; Potency, µM (doses to about 46.1 µM), without a hit: at the top dose activity change, negative = inhibition, usual class: inhibitors; 53% of 670 active; shares compounds with ELG1 repair inh; note: % is set by controls: 0 for no effect and ±100 for the full control effect; nearly all actives have a fitted effect of over 60% in size
ELG1 5-FU – confirmation of ELG1 repair inhibitors: viability with 5FU; shares compounds with ELG1 repair inh; cell viability with 5-FU, ELG1-dependent repair; Potency, µM (titrated, usually from 46.1 µM), without a hit: at the top dose activity change, negative = viability loss, most hits filed as cytotoxic; 670 tested, under 10 active; AID 624250;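 note: ELG1-luc HEK293T cells cotreated with 5-fluorouridine at 10 µM final; viability measured 16 h after compound addition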
ELG1 MMS viab – confirmation of ELG1 repair inhibitors: viability with MMS | shares compounds with ELG1 repair inh | 33% of 670 active | AID 624251 | Potency, µM (highest dose often 46.1 µM), for the others: at the top dose activity change, negative = viability loss, actives largely listed as cytotoxic | Cell viability with MMS, ELG1-dependent DNA repair;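 note: ELG1-luc HEK293T cells co-treated with 10 µM MMS; viability read 16 h after compound addition; % is set by controls: 0 for no effect and ±100 for the full control effect; nearly all actives have a fitted effect of over 60% in size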
Cell viab unstim – affects unstimulated cell viability, ELG1 hit counter-screen. cell viability counter-screen, unstimulated, luminescence. 8% of 900 active. shares compounds with ELG1 repair inh. Potency, µM (top dose mostly 45.9 µM), for the others: top-dose activity change, negative = loss of viability, actives largely listed as cytotoxic;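 note: compound exposure lasted 16 hours before reading; % is set by controls: 0 for no effect and ±100 for the full control effect; nearly all actives have a fitted effect of over 55% in size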
FLuc enzyme – inhibits purified firefly luciferase, counter-screen for ELG1 hits; purified firefly luciferase, luminescence counter-screen; shares compounds with ELG1 repair inh; 10% of 350 active; Potency, µM (doses to about 57.5 µM), for the others: at the top dose activity, negative = inhibition, usual class: inhibitors; note: % is set by controls: 0 for no effect and ±100 for the full control effect
An asterisk follows results filed as active; ? = inconclusive; nt = not tested or not shown; [ ] = another dose, or the depositor's remark. Compounds with a hit are over-represented: about 9.3% of the library has one in this group of screens. Calls come from the whole dose curve; as a rule, active = well fitted curve in the direction sought with a large enough effect; inconclusive = small, poorly fitted or top-dose-only effect, or another doubt; inactive = no such curve, though single readings can be large; an effect the other way counts as inactive or inconclusive. Potency is the fitted concentration of half-maximal effect.

SMILES	NPC1 promoter act	Rab9 promoter act	FLuc counter	ELG1 repair inh	SMN2 splice up	ELG1 genotox	ELG1-Luc inh	ELG1 MMS Luc	ELG1 5-FU	ELG1 MMS viab	Cell viab unstim	others
CC(=O)OCc1cnc(C)c2oc(=O)c(C(=O)Nc3cccc(F)c3)cc12	nt	nt	-3%	nt	nt	nt	nt	nt	nt	nt	nt
Cc1ccc(CNC(=O)c2oc3ccc(S(=O)(=O)N4CCC5(CC4)OCCO5)cc3c2C)cc1	-2%	-11%	4%	0.82µM*	-48%	-36%	3.5µM*	14µM*	?	22µM*	?	ELG1 FLuc counter=?;FLuc enzyme=-1%
COc1ccc(-c2nc3c(c(SCC(=O)N4CCOCC4)n2)Cc2c(CO)cnc(C)c2O3)cc1	0%	-1%	0%	1.3µM*	nt	-2%[9.26 µM]	3.5µM*	?	6%	-2%	-16%	ELG1 FLuc counter=20%;FLuc enzyme=0%
CCc1ccccc1NC(=O)CSc1nnc(-c2nonc2NC(C)=O)n1C	nt	nt	4%	nt	nt	nt	nt	nt	nt	nt	nt
COc1ccc(NC(=O)C2CCN(c3ncnc4c3nc3n4CCCCC3)CC2)c(OC)c1	0%	-1%	-12%	4.6µM*	nt	-5%	7.9µM*	32µM*	?	?	?	ELG1 FLuc counter=?;FLuc enzyme=-9%
COc1ccccc1NC(=O)NNC(=O)c1ccc2ccccc2c1	-6%	0%	-1%	18%	nt	10%	nt	nt	nt	nt	nt
Cc1ccc(C)c(N2CCN(C(=O)CCc3nc(-c4cccc(Cl)c4)no3)CC2)c1	nt	nt	nt	?	nt	?	nt	nt	nt	nt	-7%
Cn1c(SCC(=O)Nc2ccc(N3CCOCC3)cc2)nnc1C1CC1	0%	-4%	?	18%	nt	-1%	nt	nt	nt	nt	nt
c1ccc(Cn2nnnc2C(c2cccnc2)N2CCN(C3CCCCC3)CC2)cc1 (configuration not stated)	11%	-2%	-7%	3.3µM*	19%	-5%	?	?	2%	-2%	-13%
COc1ccc(CN2CCN(CC(=O)Nc3ccccc3C(=O)NC3CC3)CC2)cc1F	-4%	0%	-1%	2.6µM*	nt	-5%	7.1µM*	?	?	0%	1%
